Results with a measured potency or affinity are listed apart. Calls of active or inactive are those of the source. No rule for the calls is given here.
Test: antiviral activity against WNV, CPE read-out – cell-based (AID 2419)
Conditions: West Nile virus-infected cells, hits give high values; at 200 µM unless noted

Max CPE inhibition, inactive:
OC1c2cc(I)ccc2N=C2CCCN21 (stereo not given) 0.77% [at 0.39 µM]
C=CCN(C(=O)c1ccccc1Cl)c1nc(-c2ccc(OC)cc2)cs1 1.14%
OC1c2c(F)cccc2N=C2CCCN21 (stereo not given) 0.91% [at 0.39 µM]
OC1c2cc(Br)ccc2N=C2CCCCN21 (stereo not given) 0.62% [at 3.13 µM]
COc1ccc(Cn2nc(C)cc2OC(=O)c2ccccc2)cc1 1.5%
O=C(CSc1nc2ccc(F)cc2c(=O)n1-c1ccccc1)Nc1ccc2c(c1)CCC2 3.95%
O=C(CSc1nc2ccccc2c(=O)n1-c1ccc(F)cc1F)Nc1ccc(N2CCOCC2)cc1 1.05% [at 0.39 µM]
COc1cccc2c(=O)n(-c3ccccc3)c(SCC(=O)Nc3ccc4c(c3)CCC4)nc12 2.38% [at 12.5 µM]
Cc1cc(OC(=O)c2c(F)cccc2F)n(Cc2ccccc2)n1 1.92%
OC1c2cc(Cl)cc(Cl)c2N=C2CCCN21 (stereo not given) 1.94% [at 0.78 µM]
Cc1cccc2c(=O)n(-c3ccccc3)c(SCC(=O)Nc3ccc4c(c3)CCC4)nc12 2.82% [at 25 µM]
O=C(CSc1nc2ccccc2c(=O)n1-c1ccc(F)cc1)Nc1ccc2c(c1)CCC2 29.6% [at 100 µM]
COc1ccc(Cn2nc(C)cc2OC(=O)c2c(F)ccc(C)c2F)cc1 14%
OC1c2cc(Br)ccc2N=C2CCCCCN21 (stereo not given) 6.41% [at 0.78 µM]
O=C(CSc1nc2cccc(F)c2c(=O)n1-c1ccccc1)Nc1ccc2c(c1)CCC2 2.29% [at 25 µM]
OC1c2c(F)cccc2N=C2CCCCN21 (stereo not given) 0.91% [at 0.39 µM]
O=C(CSc1nc2cccc(I)c2c(=O)n1-c1ccccc1)Nc1ccc2c(c1)CCC2 3.08%
OC1c2c(F)cccc2N=C2CCCCCN21 (stereo not given) 1.99% [at 0.39 µM]
COc1ccc(Cn2nc(C)cc2OC(=O)c2c(F)cccc2F)cc1 1.63%
Cc1ccc2nc(SCC(=O)Nc3ccc4c(c3)CCC4)n(-c3ccccc3)c(=O)c2c1 6.42% [at 25 µM]
